Structures are written as SMILES. Out of some 5,400 compounds screened, about 190 (3.5%) showed an effect of 50% or more. What follows is part of a selection rich in strong results, with near analogues and random picks from the rest.

The subject of the assay is Vero-E6. Put plainly: primary screen, phospholipidosis by LipidTOX staining; higher = more effect of the substance. Particulars: 10 µM. Put shortly: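 Single-concentration screen at 10 μM, with DMSO 0.1 v/v % and amiodarone 10 μM as controls. Read-out is LipidTOX Red phospholipid staining, which tolerates aldehyde fixation, in Vero-E6 cells.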
Consider `Nc1c(S(=O)(=O)[O-])cc(Nc2cccc3ccccc23)c2c1C(=O)c1ccccc1C2=O`, for which the result_ITMP was -11.1%.

Regarding `CCc1cccc(CC)c1N=C1NCCN1`, the result_ITMP was -5.43%.

Consider `C[C@]12C=CC(=O)N[C@@H]1CC[C@@H]1[C@@H]2CC[C@]2(C)[C@@H](C(=O)Nc3cc(C(F)(F)F)ccc3C(F)(F)F)CC[C@@H]12`, for which the result_ITMP is -3.63%. The result for `O=C(CCCN1CCC2(CC1)C(=O)N(Cc1cccc(F)c1)CN2c1ccccc1)c1ccc(F)cc1` reads 89%. In the case of `O=C(NCCCN1CCCCCC1)C(c1ccccc1)C1CCCCC1` (stereo not shown), the result_ITMP is 36.5%. For the compound `NS(=O)(=O)NCCNc1nonc1/C(=N\c1ccc(F)c(Br)c1)NO`, the result_ITMP is -3.83%. The result for `CN(C)CCOC1=Cc2ccccc2Sc2ccc(Cl)cc21` reads 13.9%; that for `Cn1ncc(Cl)c1-c1cc(C(=O)N[C@H](CN)Cc2ccc(F)c(F)c2)oc1Cl`, 82.6%; that for `CO/N=C(\C(=O)N[C@@H]1C(=O)N2C(C(=O)[O-])=C(COC(N)=O)CS[C@H]12)c1ccco1`, -1.04%.

As to `O=C([O-])C(O)C(O)C(O)C(O)CO` (stereo not shown), the result_ITMP amounted to -6.08%.

On to `O=C([O-])CCC(=O)OC[C@H](NC(=O)C(Cl)Cl)C(O)c1ccc([N+](=O)[O-])cc1` (stereo partly shown), for which the result_ITMP is 1.81%.

Consider `O=C([O-])[C@@H](O)[C@@H](O)[C@H](O)[C@@H](O)C(=O)[O-]`, for which the result_ITMP is listed as -1.82%. Regarding `COc1ccc(CCN(C)CCCN2CCc3cc(OC)c(OC)cc3CC2=O)cc1OC`, the result_ITMP is listed as -1.11%. With `C[C@]12CC[C@@H](O)C[C@@H]1CC[C@@H]1[C@@H]2CC[C@]2(C)C(c3ccccc3)=CC[C@@H]12`, the result_ITMP was found to be -2.07%. With `CN1CCN(c2ccc(OC(F)(F)F)c(Nc3ncc4c(n3)-c3c(c(C(N)=O)nn3CCO)CC4)c2)CC1`, the result_ITMP was -0.49%. With `CN1[C@@H]2C[C@@H](O)C[C@H]1[C@@H]1O[C@@H]12`, the result_ITMP is recorded as 17.2%.

Take `C=CCn1c(=O)n([C@@H]2O[C@H](CO)[C@@H](O)[C@H]2O)c2nc(N)nc(O)c21`: the result_ITMP came to -1.06%. For the compound `COc1cc(N2CCC(N3CCN(C)CC3)CC2)ccc1Nc1ncc(Cl)c(Nc2ccccc2S(=O)(=O)C(C)C)n1`, the result_ITMP was -2.93%. As for `N/C(=N\Cc1ccccc1)NC(=O)c1nc(Cl)c(N)nc1N`, the result_ITMP is 17.2%.

Take `C[C@H](Nc1ncnc2[nH]cnc12)c1cc2ccc(F)cc2nc1-c1ccccn1` [R4A_0002240_001 / SPE_A58947127]: the result_ITMP was 4.77%. For `CNCCCC12CCC(c3ccccc31)c1ccccc12`, the result_ITMP is listed as 107%. As to `CO[C@H]1O[C@@H]2O[C@@]3(C)CC[C@H]4[C@H](C)CC[C@@H]([C@H]1C)[C@@]24OO3`, the result_ITMP was -0.98%. Take `Cn1cc(/C=C2/C(=O)Nc3cccnc32)c2ccccc21`: the result_ITMP was 2.75%. With `CCOC(=O)C1CSC(Cc2ccc(OCc3ccc([N+](=O)[O-])cc3)cc2)N1` (stereo not shown), the result_ITMP stood at -2.45%. Then `COC(=O)C1=C(C)NC(C)=C(C(=O)O[C@H]2CCN(Cc3ccccc3)C2)[C@H]1c1cccc([N+](=O)[O-])c1`, with 21.2%; and `CC(C)Oc1ccc(-c2nc(-c3cccc4c3CCC4NCCC(=O)O)no2)cc1C#N` (stereo not shown), with -0.21%; and `C[C@@H](O)[C@H]1C(=O)N2C(C(=O)[O-])=C([C@H]3CCCO3)S[C@H]12`, with -1.64%.

On to `COc1ccc(F)c(F)c1C(=O)c1cnc(NC2CCN(S(C)(=O)=O)CC2)nc1N`, for which the result_ITMP turned out to be 16.3%. Take `C[C@H](CSC(=O)c1ccccc1)C(=O)N1C[C@@H](Sc2ccccc2)C[C@H]1C(=O)[O-]`: the result_ITMP is reported as -1.35%. The result for `CCN(CC)C(C)CN1c2ccccc2Sc2ccccc21` (stereo not shown) reads 63.9%; that for `c1ccc(CNCc2ccc(CN3CCCNCCNCCCNCC3)cc2)nc1`, -2%; that for `C=C1C(=O)O[C@H]2[C@H]1CC/C(C)=C/CC[C@@]1(C)O[C@@H]21` [R4A_0002204_002 / SPE_K34851558], 16.6%.

On to `CCCCCCCCCCCCCCCC=O`, for which the result_ITMP is -3.07%.

As for `O=C1NC(c2ccccc2)(c2ccccc2)C(=O)N1COP(=O)([O-])[O-]`, the result_ITMP is listed as -0.37%. Then `O=C(O)c1ccccc1C(=O)Nc1ccc(-c2ccccc2)cc1`, with -1.06%. Take `C[C@@H]1[C@H](O)[C@@H](C)/C=C/C=C/C=C/C=C/C=C/C=C/C=C/[C@H](O[C@@H]2O[C@H](C)[C@@H](O)[C@H](N)[C@@H]2O)C[C@@H]2O[C@](O)(C[C@@H](O)C[C@@H](O)[C@H](O)CC[C@@H](O)C[C@@H](O)CC(=O)O[C@H]1C)C[C@H](O)[C@H]2C(=O)O`: the result_ITMP is reported as 0.23%. With `NCCC(Oc1ccc(C(F)(F)F)cc1)c1ccccc1` (stereo not shown), the result_ITMP came to 62.2%.

In the case of `CCN1/C(=C/C(C)=O)Sc2ccc(OC)cc21`, the result_ITMP is on record as -4.89%. As for `COCC(=O)O[C@]1(CCN(C)CCCc2nc3ccccc3[nH]2)CCc2cc(F)ccc2[C@@H]1C(C)C`, the result_ITMP is 88.2%.

Regarding `CN1CCN(Cc2ccc(Nc3ncc(Cl)c(Nc4ccccc4S(=O)(=O)N(C)C)n3)cc2)CC1`, the result_ITMP was 1.65%. As to `Cc1onc(-c2ccccc2)c1C(=O)NC1C(=O)N2[C@@H]1SC(C)(C)[C@@H]2C(=O)[O-]` (stereo partly shown), the result_ITMP was determined as -4.06%. `CCCCCS(=O)(=O)CCCCCCCCCCn1c(-c2ccc(O)cc2)c(C)c2cc(O)ccc21`: the result_ITMP is recorded as -3.27%. As for `O=C(NC1CCN(CCc2c[nH]c3ccccc23)CC1)c1ccccc1`, the result_ITMP is given as 6.62%. As to `N#Cc1cc(CN2CCC(Nc3ncnc4sc(Cl)cc34)CC2)ccc1F`, the result_ITMP is 18.7%.

In the case of `Cc1ccc(C(=O)N(CCCN)[C@@H](c2oc3cc(Cl)ccc3c(=O)c2Cc2ccccc2)C(C)C)cc1`, the result_ITMP is reported as 92.7%. For the compound `C=CCCCCCCCCC(=O)[O-]`, the result_ITMP is recorded as 1.9%. `CCN(CC)CCCCN1c2ccccc2Oc2ccc(Cl)cc21`: the result_ITMP was 69.7%. In the case of `Cn1cnc([N+](=O)[O-])c1Sc1[nH]cnc2ncnc1-2`, the result_ITMP is on record as -1.78%. Take `c1cc(OCCN2CCCCC2)cc(-c2n[nH]c3ccc(-c4ncn[nH]4)cc23)c1`: the result_ITMP was -0.52%. Consider `CC(C)c1ccc2c(c1)CC[C@H]1[C@](C)(CN)CCC[C@]21C`, for which the result_ITMP was determined as 80.5%. `Clc1ccc2c(N3CCN(CCCN4CCN(c5ccnc6cc(Cl)ccc56)CC4)CC3)ccnc2c1`: the result_ITMP is reported as 6.97%.

On to `O=C1NNc2nc(CN3Cc4ccccc4C3)nc3cccc1c23`, for which the result_ITMP is 0.43%. `O=c1[nH]c2ccccc2c(=O)n1CCCN1CCN(c2ccccc2)CC1`: the result_ITMP is -3.31%. With `Fc1ccc(C(OCCN2CCN(CCCc3ccccc3)CC2)c2ccc(F)cc2)cc1`, the result_ITMP is given as 24.8%. Take `N#CCc1ccccc1C#Cc1ccc(CCC(=O)O)c(F)c1`: the result_ITMP was -8.03%.

On to `Cc1cccc(C)c1NC(=O)CN1CCN(CCCC(c2ccc(F)cc2)c2ccc(F)cc2)CC1`, for which the result_ITMP came out at 52.6%. Consider `CC(C)CCN1c2nc(Nc3cc(F)c(O)c(F)c3)ncc2N(C)C(=O)C1C` (stereo not shown), for which the result_ITMP is 17.5%. With `CC#C[C@@H](CC(=O)[O-])c1ccc(OCc2cccc(-c3ccc(C(F)(F)F)cc3)c2)cc1`, the result_ITMP came to 2.55%. Consider `CCN(CC)CCOC(=O)C(c1ccccc1)C1CCCCC1` (stereo not shown), for which the result_ITMP was 52%. `CC1(C)S[C@@H]2[C@H](NC(=O)Cc3ccccc3)C(=O)N2[C@H]1C(=O)[O-]`: the result_ITMP is on record as -4.24%. `CN(C)C(=O)C(CCN1CCC(O)(c2ccc(Cl)cc2)CC1)(c1ccccc1)c1ccccc1`: the result_ITMP was 67.2%. On to `NC[C@@H]1O[C@H](O[C@H]2[C@@H](O)[C@H](O[C@@H]3[C@@H](O)[C@H](N)C[C@H](N)[C@H]3O[C@H]3O[C@H](CN)[C@@H](O)[C@H](O)[C@H]3N)O[C@@H]2CO)[C@H](N)[C@@H](O)[C@@H]1O`, for which the result_ITMP is -2.72%.

As to `S=C(NC1CCCCC1)N1CCC(c2c[nH]cn2)CC1`, the result_ITMP is 1.61%. In the case of `Cc1nc(=O)c2c([nH]1)CCSC2`, the result_ITMP is -2.05%.

Consider `CN1C2CCC1CC(OC(c1ccc(F)cc1)c1ccc(F)cc1)C2` (stereo not shown), for which the result_ITMP was determined as 61.5%. With `CCOc1cc2ncc(C#N)c(Nc3ccc(OCc4cccc(F)c4)c(Cl)c3)c2cc1NC(=O)/C=C/CN(C)C`, the result_ITMP is on record as -0.47%. For the compound `CN(CCOc1ccc(NS(C)(=O)=O)cc1)CCc1ccc(NS(C)(=O)=O)cc1`, the result_ITMP came out at -1.68%. With `CS(=O)(=O)c1ccc(-c2cn3ccccc3n2)cc1`, the result_ITMP turned out to be -2.12%. The result for `CN1C[C@@H]2c3ccccc3Oc3ccc(Cl)cc3[C@H]2C1.CN1C[C@H]2c3ccccc3Oc3ccc(Cl)cc3[C@@H]2C1` reads 65.2%. For `c1cc2c(cc1C1CCCCC1)c1c3n2CCNC3CCC1` (stereo not shown), the result_ITMP was found to be 84.2%. With `O=S(=O)(OC[C@H]1O[C@@](COS(=O)(=O)[O][Al]([OH])[OH])(O[C@H]2O[C@H](COS(=O)(=O)[O][Al]([OH])[OH])[C@@H](OS(=O)(=O)[O][Al]([OH])[OH])[C@H](OS(=O)(=O)[O][Al]([OH])[OH])[C@H]2OS(=O)(=O)[O][Al]([OH])[OH])[C@@H](OS(=O)(=O)[O][Al]([OH])[OH])[C@@H]1OS(=O)(=O)[O][Al]([OH])[OH])[O][Al]([OH])[OH]`, the result_ITMP is 6.9%.

With `C[C@@H](O[C@H]1OCCN(Cc2n[nH]c(=O)[nH]2)[C@H]1c1ccc(F)cc1)c1cc(C(F)(F)F)cc(C(F)(F)F)c1`, the result_ITMP is given as 2.55%. Consider `COc1cc2ncnc(Nc3ccc(F)c(Cl)c3)c2cc1OCCCN1CCOCC1`, for which the result_ITMP is -1.05%. Then `CN1CCN(C2=Cc3ccccc3Oc3ccc(Cl)cc32)CC1`, with 61.3%. On to `CCSc1ccc2c(c1)N(CCCN1CCN(C)CC1)c1ccccc1S2`, for which the result_ITMP stood at 59.1%. Regarding `CC(C)(C)NCC(O)COc1cccc2c1C[C@H](O)[C@H](O)C2` (mixture of isomers), the result_ITMP was -2.49%.

For the compound `COc1cc2c(NC3CCN(C4CCCCC4)CC3)nc(N3CCCN(C(C)C)CC3)nc2cc1OCCCN1CCCCC1`, the result_ITMP is reported as -1.55%.

Turning to `CN(C)CCCN1c2ccccc2Sc2ccc(Cl)cc21`, the result_ITMP is 104%. For `COc1ccc(C(=O)NCc2ccc(OCCN(C)C)cc2)cc1OC`, the result_ITMP is given as 6.48%.

(Values after article PMC13083723 (Patterns, 2026).)
